The results in this text go back to PubChem BioAssay AID1345085 (National Center for Advancing Translational Sciences (NCATS), 2018).

Inconclusive results are not listed. Entries that show only a call come without a potency. Calls of active or inactive are those of the source. Calls follow the shape of the dose curve; as a rule, active = well fitted cell-killing curve with a large enough effect; inconclusive = small, poorly fitted or top-dose-only effect, or effect the other way; inactive = no such curve, though single readings can be large or run the other way.
Potency is read from the fitted curve at half-maximal effect.

The test system of this assay is CASKI. As to the kind of experiment: Confirmatory qHTS for gynecologic anti-cancer compounds from libraries of approved drugs and bioactive compounds. Also: nearly all actives have a fitted effect of over 55% in size. The following applies: gynecologic cancer cell panel viability, ATPlite luminescence, 48 h; series mostly up to 57.6 µM. The gist of the method: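 Viability is measured as ATP-dependent luciferase light using ATPlite, read 15 min after reagent addition at room temperature. Compounds, in DMSO, span 57.5 uM down to 0.977 nM over 11 threefold steps for 48 h.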
On the technique in general: Quantitative high-throughput screening tests each substance at several concentrations.
For `Cc1sc2c(c1C)C(c1ccc(Cl)cc1)=NC(CC(=O)OC(C)(C)C)c1nnc(C)n1-2` (centres undefined), the Potency was 7.69 µM (active). With `C[C@H]1CCC/C=C/C2C[C@H](O)C[C@H]2[C@H](O)/C=C/C(=O)O1` (some centres undefined) the figure was 0.611 µM (active). For `CCOc1ccccc1-n1c(C(C)N2CCN(C(=O)COc3ccc(Cl)cc3)CC2)nc2ccccc2c1=O` (centres undefined), the Potency result was “inactive”.

In the case of `C=C(C)[C@H]1Cc2c(ccc3c2O[C@@H]2COc4cc(OC)c(OC)cc4[C@@H]2C3=O)O1`, the Potency was 0.109 µM (active). Take `O=C(O)Cc1ccccc1`: the Potency result is “inactive”.

On to `CCN1CCN(C(=O)Cc2ccc(Nc3ncc(F)c(Nc4ccc(C(=O)Nc5ccccc5Cl)cc4)n3)cc2)CC1`, for which the Potency entry was “inactive”.

In the case of `C/C=C(/C)C(=O)O[C@H]1C(C)=C2[C@H]([C@@H]1OC(=O)CCCCCCC)[C@@](C)(OC(C)=O)C[C@H](OC(=O)CCC)[C@@]1(O)[C@H]2OC(=O)[C@@]1(C)O`, the Potency was 34.3 µM (active).

As to `C[C@]12CC[C@H]3[C@@H](CCC4=CC(=O)CC[C@@H]43)[C@@H]1CC[C@@H]2OC(=O)CCc1ccccc1`, the Potency result is “inactive”. With `CCC(=O)O[C@H]1CC[C@H]2[C@@H]3CCC4=CC(=O)CC[C@]4(C)[C@H]3CC[C@]12C` the entry was “inactive”.
